Results filed as inconclusive are left out. A call without a number means that no potency is given here. Calls of active or inactive are those of the source. Calls follow the shape of the dose curve; as a rule, active = well fitted inhibition curve with a large enough effect in the repeat runs; inconclusive = weak or mixed curves; inactive = no such curve, though single readings can be large or run the other way.
Potency is read from the fitted curve at half-maximal effect.

Cytochrome P450 2C9 (Homo sapiens), sequence (P11712 whole entry, looked up): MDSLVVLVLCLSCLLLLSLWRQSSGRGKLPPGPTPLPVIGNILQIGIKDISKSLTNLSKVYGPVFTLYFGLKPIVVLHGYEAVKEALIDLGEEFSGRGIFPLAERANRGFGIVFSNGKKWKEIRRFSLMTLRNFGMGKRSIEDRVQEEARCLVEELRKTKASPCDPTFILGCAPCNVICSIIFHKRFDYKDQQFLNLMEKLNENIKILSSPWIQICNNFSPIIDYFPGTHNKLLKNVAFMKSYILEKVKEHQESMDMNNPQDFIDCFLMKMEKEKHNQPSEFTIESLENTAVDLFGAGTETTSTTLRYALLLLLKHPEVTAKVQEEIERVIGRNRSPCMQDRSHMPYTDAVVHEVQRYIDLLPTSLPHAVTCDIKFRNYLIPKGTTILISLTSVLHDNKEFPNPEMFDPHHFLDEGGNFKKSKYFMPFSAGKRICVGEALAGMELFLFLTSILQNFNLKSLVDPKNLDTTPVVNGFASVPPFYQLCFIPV

This assay addresses Cytochrome P450 2C9 (Homo sapiens) (UniProt P11712). In words: Cytochrome P450 family 2 subfamily C member 9 (CYP2C9) small molecule antagonists: luciferase biochemical (cell-free) qHTS assay (AID 1645842). Also: nearly all actives have a fitted effect of over 55% in size. The following applies: P450-Glo CYP2C9 enzyme assay, luciferin luminescence; series mostly up to 57.4 µM. The procedure: National Center for Advancing Translational Sciences [NCATS] Assay Overview: Cytochrome P450 (CYP) enzymes are membrane-bound hemeproteins that play a key role in metabolism of drugs and xenobiotics. Assaying the effect of chemicals on CYP isozymes is useful to minimize the adverse drug reactions and toxicities in drug development process. Chemical compounds were tested for their effect on CYP enzyme activities by using P450-Glo (TM) screening systems (Promega Corporation, Madison, WI). These systems provide a luminescent method containing proluciferin substrates and are converted to luciferin products by CYP isozymes. The luciferin products formed are detected with a luciferin detection reagent, and the amount of light produced is proportional to CYP activity. P450-Glo (TM) CYP2C9 screening system (Catalog. No. V9790) was used to detect the compounds that interfere in CYP2C9 activity.
Assay Protocol Summary: Two ul of enzyme-substrate mix supplemented with 0.4% Bovine Serum Albumin was dispensed into medium binding white/solid 1536-well plates (Greiner Bio-One North America Inc., Monroe, NC) using a Flying Reagent Dispenser (FRD, Aurora Discovery, San Diego, CA). […] The assay plates were incubated at room temperature for 10 min. Then 2 ul of NADPH regeneration solution was added to each well of the assay plates using an FRD and incubated at 37C for 1 h. The reaction was stopped by adding 4 ul of detection reagent using an FRD and after 20 min incubation at room temperature, the luminescence signal was measured using a ViewLux plate reader (Perkin Elmer, Shelton, CT). Data were expressed as relative luminescence units.
On the technique in general: In qHTS, concentration-response curves come from the screen itself.
Take `O=C(Nc1cccnn1)N1CCC(=Cc2cccc(Oc3ccc(C(F)(F)F)cn3)c2)CC1`: the Potency result was “inactive”.
Regarding `CC(=O)NCCCCn1c2c(c3ccccc31)C(=O)NCC2`, the Potency entry was “inactive”.
In the case of `CCc1cc2c(=O)c(-c3nc4ccccc4s3)coc2c(CN2CCCCC2)c1O` it was 0.12 µM (active).
In the case of `CC1(C)OC(=O)C(OCC2CC2)=C1c1ccc(S(C)(=O)=O)cc1` it was 13.5 µM (active).
In the case of `Nc1nc(N)c2nc(CNc3ccc(C(=O)N[C@@H](CCC(=O)O)C(=O)O)cc3)cnc2n1` it was “inactive”; in that of `CCn1cc(C2=NOC(C(=O)Nc3c(C)n(C)n(-c4ccccc4)c3=O)C2)c(C)n1` (stereo not given), 1.9 µM (active).
On to `CC(C)(C)c1cc(CN2CCN(CC(O)c3ccc(Cl)cc3)CC2)cc(C(C)(C)C)c1O` (stereo not given), for which the Potency is 8.49 µM (active).
`COc1cccc(-c2ccc([C@@H](Oc3cc(-c4ccc(C[C@H](N)C(=O)O)cc4)nc(N)n3)C(F)(F)F)cc2)c1`: the Potency was 6.74 µM (active).
Regarding `CC(=O)c1cnc2ccc(-c3cc(Cl)c(O)c(Cl)c3)nc2c1NC1CCC(CN(C)C)CC1` (stereo not given), the Potency result is “inactive”.
In the case of `CNC(=O)Nc1ccc(OC)c(NC(=O)NC(=O)c2cc(F)c(F)cc2Cl)c1` it was “inactive”; in that of `CCn1c2ccccc2c2cc(CNC)ccc21`, “inactive”; in that of `O=C(NCC(=O)N1CC[C@H](NC2CCC(O)(c3ccc(-c4ncccn4)cn3)CC2)C1)c1cccc(C(F)(F)F)c1` (stereo not given in full), “inactive”.
In the case of `Cc1cc(C)cc(NC(=O)Cc2ccc(OC(C)(C)C(=O)O)cc2)c1` it was “inactive”; in that of `OC[C@H]1O[C@@H](n2cnc3c2NC=NC[C@H]3O)C[C@@H]1O`, “inactive”.
For `O=C(c1ccc(C#Cc2cccc(F)c2)cn1)N1CC2CC2C1` (stereo not given), the Potency was 23.9 µM (active).
The same measure for `C#Cc1cnc2[nH]c(=O)n(C(CC)CC)c2n1`: 8.49 µM (active); for `Cc1onc(-c2ccccc2)c1C(=O)N[C@@H]1C(=O)N2[C@@H]1SC(C)(C)[C@@H]2C(=O)O`: “inactive”.
The same measure for `COc1ccc([C@@H]2N[C@H](C(=O)O)Cc3c2[nH]c2ccccc32)cc1CN1CCN(c2ccccc2F)CC1`: “inactive”.
Consider `O=c1ccn([C@@H]2O[C@H](CO)[C@@H](O)[C@H]2O)c(=O)[nH]1`, for which the Potency result was “inactive”.
In the case of `CC[C@H]1OC(=O)C[C@@H](O)[C@H](C)[C@@H](O[C@@H]2O[C@H](C)[C@@H](O)[C@H](N(C)C)[C@H]2O)[C@@H](CCN2C[C@H](C)C[C@H](C)C2)C[C@@H](C)C(=O)/C=C/C(C)=C/[C@@H]1CO[C@@H]1O[C@H](C)[C@@H](O)[C@@H](OC)[C@H]1OC` it was “inactive”; in that of `Nc1ncnc2c1ncn2[C@H]1CCCO1`, “inactive”; in that of `CCCCCCCC(=O)O`, “inactive”.
The same measure for `C[C@H](NCc1ccc(OCc2ccccc2F)cc1)C(N)=O`: “inactive”; for `Cc1ccc(C(=O)Nc2ccc(Oc3cc4cnn(C)c4cc3-c3cn[nH]c3)c(F)c2)c(=O)n1-c1ccc(F)cc1`: 2.68 µM (active); for `O=S(=O)(O)c1ccc2c(N=Nc3ccc(S(=O)(=O)O)c4ccccc34)c(O)c(S(=O)(=O)O)cc2c1`: 12 µM (active).
With `CCOC(=O)c1c(C)nn(-c2cccc([N+](=O)[O-])c2)c1C`, the Potency is 1.07 µM (active).
On to `COc1cccc2c1CCC[C@H]2CN(C)CCc1ccc2ccoc2c1`, for which the Potency was 0.425 µM (active).
In the case of `Cc1nn(C)c2c1C(c1ccc(C(F)(F)F)cc1)C(C#N)=C(N)O2` (stereo not given) it was 21.3 µM (active).
Consider `CC(C)N(C[C@H]1O[C@@H](n2cnc3c(N)ncnc32)[C@H](O)[C@@H]1O)C1CC(CCc2nc3ccc(C(C)(C)C)cc3[nH]2)C1` (stereo not given in full), for which the Potency entry was “inactive”.
In the case of `O=C(c1ccc(F)cc1)C1CCN(CCn2c(=O)nc3n(c2=O)CCCC3)CC1` it was “inactive”; in that of `COC(=O)[C@H](CC1C=NC=N1)NCC12CC3CC(CC(C3)C1)C2` (stereo not given in full), “inactive”; in that of `CN1Cc2c(N)cccc2C(c2ccccc2)C1` (stereo not given), “inactive”.
The same measure for `COc1cc(N2CCC(O)CC2)ccc1Nc1cc(Nc2ccccc2S(=O)(=O)C(C)C)c2cc[nH]c2n1`: 6.61 µM (active).
As to `CCC(=O)N[C@@H]1Cc2ccccc2[C@H](c2ccccc2)C1`, the Potency is 3.01 µM (active).
In the case of `NC(Cc1c[nH]c2ccccc12)C(=O)NC(CCC(=O)O)C(=O)O` (stereo not given) it was “inactive”; in that of `CCOC(=O)N1CCC(NCCNC(=O)c2ccccc2C)CC1`, “inactive”.
The same measure for `O=C(Nc1ccc(Br)cc1)c1cc(Br)c(Br)s1`: 21.3 µM (active).
Take `CCn1nnnc1NCc1ccc(C(C)C)cc1`: the Potency is 7.56 µM (active).
With `Cc1cc(Nc2ncc(Cl)c(Nc3ccccc3S(=O)(=O)C(C)C)n2)c(OC(C)C)cc1C1CCNCC1`, the Potency is 3.38 µM (active).
In the case of `O=S(=O)(NC1CCNCC1)c1cc(S(=O)(=O)c2ccccc2)ccc1C(F)(F)F` it was “inactive”.

The record behind these values is PubChem BioAssay (NCATS).
